Reference: PubChem BioAssay (EPA / NIEHS)
Inconclusive results are not listed. Activity calls are given as the source filed them. The calls were made as follows, unless noted: active = hit-call score of the fitted dose curve at least 0.9, where 1 is the maximum; inactive = score below 0.9.

Legend:
[1] = CEETOX_H295R_OHPROG: CeeTox H295R High-throughput Steroidogenesis Assay for OH-Progesterone (OHPROG) (AID 2283435); settings: actives raise or lower the signal
Outline: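 Secreted 17alpha-hydroxyprogesterone is read by tandem MS from media of forskolin-primed H295R cells dosed with chemical for 48 h. Activity is fitted in both directions against DMSO baseline; cytotoxic concentrations are re-tested diluted.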

[2] = CEETOX_H295R_CORTIC: CeeTox H295R High-throughput Steroidogenesis Assay for Corticosterone (CORTIC) (AID 2283437); settings: actives raise or lower the signal;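 also: corticosterone secreted into medium quantified by mass spectrometry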
Outline: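 H295R adrenal cells prestimulated 48 hours with 10 uM forskolin, then exposed 48 hours to chemical in 0.1% DMSO. Corticosterone in medium measured by HPLC-MS/MS after MTBE extraction; MTT viability in the same wells; bidirectional fit versus DMSO.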

[3] = CEETOX_H295R_CORTISOL: CeeTox H295R High-throughput Steroidogenesis Assay for Cortisol (AID 2283438); settings: actives raise or lower the signal;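 also: cortisol secreted into medium quantified by LC-MS/MS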
Outline: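 Human adrenocortical H295R cells (passage ≤10) received test chemicals for 48 h after forskolin priming. Secreted cortisol was measured by LC-MS/MS.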

[4] = CEETOX_H295R_DOC: CeeTox H295R High-throughput Steroidogenesis Assay for DOC (AID 2283439); settings: actives raise or lower the signal
Outline: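 Secreted DOC was quantified from H295R media by HPLC-MS/MS after 48 h chemical exposure following 48 h forskolin (10 uM) prestimulation. Values were fitted in both directions relative to DMSO, the negative control and baseline.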

[5] = CEETOX_H295R_PROG: CeeTox H295R High-throughput Steroidogenesis Assay for Progesterone (PROG) (AID 2283442); settings: actives raise or lower the signal;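 as to AC50: human H295R adrenal cells primed with 10 µM forskolin before dosing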
Outline: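 Measured analyte is progesterone secreted by H295R cells at 48 h of chemical treatment, following 10 uM forskolin priming. Quantitation used HPLC-MS/MS against a 7-point standard curve; cytotoxicity was checked by MTT absorbance.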

[6] = CCTE_Mundy_HCI_Cortical_Synap_Neur_Matur_NeuriteSpotCountPerNeuriteLength: CCTE's Synaptogenesis and Neurite Maturation Assay in rat cortical cells for Neurite Spot Count per Neurite Length, Mundy Lab (AID 2284210)
Outline: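 Rat primary cortical cultures, AraC added at DIV 5 to suppress glia; chemical exposure from DIV 7 to DIV 12. Fixed cells stained for MAP2 and synaptophysin plus Hoechst; synaptophysin puncta per neurite length quantified by high-content imaging, relative to DMSO.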

[7] = CCTE_Mundy_HCI_Cortical_Synap_Neur_Matur_BPCount: CCTE's Synaptogenesis and Neurite Maturation Assay in rat cortical cells for Branch Point Count, Mundy Lab (AID 2284211)
Outline: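 Branch point number is quantified by automated imaging of fluorescently labelled neurites and synapses in rat primary cortical neurons exposed from DIV 7 to DIV 12. Activity is analysed relative to DMSO negative control.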

[8] = CCTE_Mundy_HCI_Cortical_NOG_NeuriteCount: CCTE's Neurite Outgrowth Assay in rat cortical cells for Neurite Count, Mundy Lab (AID 2284212);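 also: cells fixed about two days after chemical exposure began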
Outline: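 Neurite number per cell from high-content imaging of betaIII-tubulin immunostaining, with Hoechst nuclear counterstain.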

[9] = CCTE_Mundy_HCI_Cortical_NOG_NeuriteLength: CCTE's Neurite Outgrowth Assay in rat cortical cells for Neurite Length, Mundy Lab (AID 2284213);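 as to AC50: neurites imaged about 48 to 50 h after chemical exposure began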
Outline: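 Neurite length was read by high-content imaging of βIII-tubulin-labelled neurites in rat primary cortical cultures. Activity was fitted relative to DMSO.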

[10] = CCTE_Mundy_HCI_Cortical_Synap_Neur_Matur_NeuriteLength: CCTE's Synaptogenesis and Neurite Maturation Assay in rat cortical cells for Neurite Length, Mundy Lab (AID 2284214)
Outline: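 Neurite length in rat primary cortical cultures is imaged after MAP2, synaptophysin and Hoechst staining. Dosing starts DIV 7, ending DIV 12; DMSO serves as negative control and baseline.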

[11] = CCTE_Mundy_HCI_Cortical_Synap_Neur_Matur_NeuriteSpotCountPerNeuron: CCTE's Synaptogenesis and Neurite Maturation Assay in rat cortical cells for Neurite Spot Count per Neuron Count, Mundy Lab (AID 2284215)
Outline: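 Developing rat cortical neurons, with glia suppressed by AraC, are exposed to chemicals from DIV 7 to DIV 12. Automated fluorescence imaging of MAP2-labelled neurites and synaptophysin puncta yields a count per neuron, normalised against DMSO wells.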

[12] = CCTE_Mundy_HCI_Cortical_Synap_Neur_Matur_SynapseCount: CCTE's Synaptogenesis and Neurite Maturation Assay in rat cortical cells for Synapse Count, Mundy Lab (AID 2284218)
Outline: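 Synapse count per neuron is measured in rat cortical neurons exposed to chemicals between DIV 7 and DIV 12, with glial growth arrested by AraC at DIV 5. Synaptophysin and MAP2 staining is imaged automatically; activity is fitted relative to DMSO.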

[13] = CCTE_Mundy_HCI_Cortical_Synap_Neur_Matur_NeuriteCount: CCTE's Synaptogenesis and Neurite Maturation Assay in rat cortical cells for Neurite Count, Mundy Lab (AID 2284222)
Outline: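 Primary rat cortical cells were plated, treated with AraC at DIV 5, then exposed to chemicals from DIV 7 through DIV 12. After fixation and immunostaining for MAP2 and synaptophysin, imaging quantified neurites, with DMSO as the negative control.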

[14] = CCTE_Mundy_HCI_Cortical_Synap_Neur_Matur_CellBodySpotCount: CCTE's Synaptogenesis and Neurite Maturation Assay in rat cortical cells for Cell Body Spot Count, Mundy Lab (AID 2284223)
Outline: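 Chemicals were applied to AraC-treated rat primary cortical cells at DIV 7 and measured at DIV 12. Fixed cells were labelled for MAP2, synaptophysin and nuclei, and high-content imaging gave cell body synaptophysin spot counts per neuron relative to DMSO.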

[15] = CCTE_Mundy_HCI_hNP1_Pro_ResponderAvgInten: CCTE's Proliferation Assay in human neuroprogenitor cells, Mundy Lab (AID 2284224; active = hit-call score of the fitted dose curve at least 0.9, where 1 is the maximum;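 also: human neural progenitor cells hNP1 derived from WA09 embryonic stem cells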)
Outline: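 Proliferation read as average intensity of BrdU-positive cells, imaged at 26.25 h post-dosing: chemical exposure started after 40–44 h culture, BrdU during final 4 h, paraformaldehyde fixation. Positive-direction fit relative to DMSO.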

[16] = CCTE_Mundy_HCI_Cortical_NOG_BPCount: CCTE's Neurite Outgrowth Assay in rat cortical cells for Branch Point Count, Mundy Lab (AID 2284237);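 as to AC50: branch points counted about two days after chemical exposure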
Outline: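 Measured 50.33 h after dosing, this morphology endpoint uses rat primary cortical cultures labelled for betaIII-tubulin. Branch points are quantified by high-content imaging, with DMSO as negative control and baseline.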

[17] = CCTE_Mundy_HCI_hNP1_Casp3_7: CCTE's Caspase-Glo 3/7 Assay in human neuroprogenitor cells for Apoptosis, Mundy Lab (AID 2284240)
Outline: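 Luminescent caspase-3/7 readout, 26.5 h post-dose, in human neural progenitor cells from WA09 embryonic stem cells. Cells grew 40–44 h at 37 °C, 5% CO2 before chemical addition. Activity analysed as signal increase over DMSO baseline.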

[18] = CCTE_Mundy_HCI_hNP1_CellTiter: CCTE's Cell Titer-Glo 2 Assay in human neuroprogenitor cells for Viability, Mundy Lab (AID 2284241; active = hit-call score of the fitted dose curve at least 0.9, where 1 is the maximum;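 as to AC50: a hit is a drop in ATP luminescence versus DMSO meaning reduced viability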)
Outline: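 Viability read as luminescent ATP content (CellTiter-Glo, 30 min room temperature) twenty-four hours after dosing, relative to DMSO. Cells: WA09-derived hNP1 neuroprogenitors on poly-L-ornithine/laminin, plated 40 to 44 hours before chemical.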

PGR (gene 5241) = PGR (gene 5241) (UniProt P06401); test: TOX21_PR_BLA_Followup_Antagonist_ratio: Tox21 HEK293 Progesterone Receptor (PR) Antagonism Beta-lactamase Follow-Up Assay, Ratio (AID 2283934; active = hit-call score of the fitted dose curve at least 0.9, where 1 is the maximum;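 also: PR-UAS-bla HEK293T cells stimulated with 1 nM R5020 agonist for 16 hr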)
PGR (gene 5241), sequence (P06401 whole entry, looked up): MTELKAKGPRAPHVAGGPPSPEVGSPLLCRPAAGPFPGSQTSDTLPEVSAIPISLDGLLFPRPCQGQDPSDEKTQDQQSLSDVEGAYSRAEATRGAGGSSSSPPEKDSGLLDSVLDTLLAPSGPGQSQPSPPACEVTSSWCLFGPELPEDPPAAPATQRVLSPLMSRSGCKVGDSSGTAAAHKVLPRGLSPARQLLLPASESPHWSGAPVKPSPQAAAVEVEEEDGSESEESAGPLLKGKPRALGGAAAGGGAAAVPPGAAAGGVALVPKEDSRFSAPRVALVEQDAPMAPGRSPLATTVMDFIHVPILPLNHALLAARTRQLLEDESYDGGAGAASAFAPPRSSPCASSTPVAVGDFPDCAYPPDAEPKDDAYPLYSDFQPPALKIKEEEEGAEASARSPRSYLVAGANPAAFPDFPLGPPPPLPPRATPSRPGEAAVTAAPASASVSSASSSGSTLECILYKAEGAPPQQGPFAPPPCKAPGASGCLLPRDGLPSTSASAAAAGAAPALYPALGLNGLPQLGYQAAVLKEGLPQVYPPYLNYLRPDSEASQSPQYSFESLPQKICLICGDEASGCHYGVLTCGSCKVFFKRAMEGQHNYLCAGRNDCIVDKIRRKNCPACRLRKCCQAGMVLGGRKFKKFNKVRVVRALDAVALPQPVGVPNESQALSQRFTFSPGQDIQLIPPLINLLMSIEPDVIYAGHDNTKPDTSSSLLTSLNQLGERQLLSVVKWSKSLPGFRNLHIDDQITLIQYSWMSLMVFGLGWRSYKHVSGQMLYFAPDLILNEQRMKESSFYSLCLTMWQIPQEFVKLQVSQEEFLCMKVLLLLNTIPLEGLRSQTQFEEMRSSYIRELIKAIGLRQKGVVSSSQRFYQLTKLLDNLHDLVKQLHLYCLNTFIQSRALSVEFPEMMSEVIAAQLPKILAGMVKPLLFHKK
Outline: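 Antagonist mode used 1 nM R5020 (final) as agonist on a beta-lactamase reporter line in HEK293T cells. Activity was taken from the substrate cleavage ratio after 16 hr exposure.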

[19] = TOX21_PR_BLA_Followup_Agonist_viability: Viability Assessment in the Tox21 HEK293 Progesterone Receptor (PR) Agonism Beta-lactamase Follow-Up Assay (AID 2283935; active = hit-call score of the fitted dose curve at least 0.9, where 1 is the maximum;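 also: cells exposed to compound for 16 hr at 37 °C; signal loss means lower viability so actives are cytotoxic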)
Outline: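 Multiplexed viability counter-screen: ATP-coupled luciferase signal measured after 30 min at room temperature, following 16 hr compound treatment of PR-UAS-bla HEK293T cells grown in charcoal-stripped serum.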

Measured: AC50

c1ccc(CNc2ncnc3nc[nH]c23)cc1
active: [5] 21.9 µM
inactive: [1] | [2] | [3] | [4]

NC(N)=Nc1nc(CSCCC(N)=NS(N)(=O)=O)cs1
not listed: [1] | [2] | [3] | [4] | [5] | PGR (gene 5241) | [19]
inactive: all other assays above

CCO[Si](CCCN)(OCC)OCC
inactive: [1] | [2] | [3] | [4] | [5]

Oc1ccc2c(c1)Cc1ccccc1-2
inactive: [19]
active: PGR (gene 5241) 29.4 µM

CC(O)(c1ccc(Cl)cc1)c1ccc(Cl)cc1
active: PGR (gene 5241) 46.1 µM
inactive: [19]

CNCCC(Oc1ccc(C(F)(F)F)cc1)c1ccccc1 (stereo not given)
inactive: [14] | [15]
active: [6] 12 µM | [7] 6.57 µM | [8] 14.7 µM | [9] 12.2 µM | [10] 6.03 µM | [11] 8.96 µM | [12] 9.16 µM | [13] 11.6 µM | [16] 10.9 µM | [17] 12.7 µM | [18] 20.7 µM
